About 2,000 (36%) of roughly 5,500 compounds were called active. Another 18% or so got no clear call; they are omitted. Rule as the data show it: active = normalized growth mostly below about 0.91 (no sharp cut-off); inconclusive = no clear call, values can overlap the other calls; inactive = mostly above about 0.92. The list shows a part of the results.
Test: chemical genetic growth profiling, strain panel (AID 1159580);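 also: tested at 20 µM; growth read once vehicle control cultures reached saturation at 30 °C; 1 = growth at the plate median or of vehicle wells; lower values mean less growth of the strain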
Conditions: S. cerevisiae deletion strains, growth OD

Measured: normalized growth

CC(CC(C(N)=O)(c1ccccc1)c1ccccc1)N(C)C (stereo not given)
inactive: locus YAL021C, strain ccr4, stronger effect = lower value 0.952 | locus YAL026C, strain drs2, stronger effect = lower value 0.977 | locus YAL030W, strain snc1, stronger effect = lower value 0.996 | locus YBL061C, strain skt5, stronger effect = lower value 0.983 | locus YBR009C, strain hhf1, stronger effect = lower value 0.988 | locus YBR023C, strain chs3, stronger effect = lower value 0.949 | locus YBR171W, strain sec66, stronger effect = lower value 0.967 | locus YBR231C, strain swc5, stronger effect = lower value 0.994 | locus YBR279W, strain paf1, stronger effect = lower value 0.995 | locus YCL011C, strain gbp2, stronger effect = lower value 0.963 | locus YCL016C, strain dcc1, stronger effect = lower value 0.989 | locus YCL061C, strain MRC1, stronger effect = lower value 0.981 | locus YCL069W, strain vba3, stronger effect = lower value 0.976 | locus YCR088W, strain abp1, stronger effect = lower value 0.973 | locus YDL005C, strain med2, stronger effect = lower value 0.989 | locus YDL040C, strain nat1, stronger effect = lower value 0.996 | locus YDR001C, strain nth1, stronger effect = lower value 0.974 | locus YDR069C, strain doa4, stronger effect = lower value 0.973 | locus YDR137W, strain rgp1, stronger effect = lower value 0.968 | locus YDR159W, strain sac3, stronger effect = lower value 0.981 | locus YDR195W, strain ref2 0.981 | locus YDR297W, strain sur2, stronger effect = lower value 0.983 | locus YDR334W, strain swr1, stronger effect = lower value 0.942 | locus YDR335W, strain msn5, stronger effect = lower value 0.978 | locus YDR392W, strain spt3, stronger effect = lower value 0.958 | locus YEL003W, strain gim4, stronger effect = lower value 0.982 | locus YEL037C, strain rad23, stronger effect = lower value 0.939 | locus YEL061C, strain CIN8 (second series), stronger effect = lower value 0.982 | locus YER015W, strain faa2, stronger effect = lower value 1.01 | locus YER016W, strain bim1, stronger effect = lower value 0.982 | locus YER111C, strain swi4, stronger effect = lower value 0.994 | locus YER155C, strain BEM2 (second series), stronger effect = lower value 0.985 | locus YFR010W, strain ubp6, stronger effect = lower value 0.964 | locus YGL167C, strain pmr1, stronger effect = lower value 0.988 | locus YGL173C, strain kem1, stronger effect = lower value 0.975 | locus YGL227W, strain vid30, stronger effect = lower value 0.989 | locus YGL240W, strain doc1, stronger effect = lower value 0.981 | locus YGL253W, strain hxk2, stronger effect = lower value 0.937 | locus YHR013C, strain ard1, stronger effect = lower value 0.951 | locus YHR027C, strain rpn1, stronger effect = lower value 0.978 | locus YHR030C, strain SLT2, stronger effect = lower value 1.02 | locus YHR079C, strain IRE1, stronger effect = lower value 1.02 | locus YHR142W, strain chs7, stronger effect = lower value 0.957 | locus YJL092W, strain hpr5, stronger effect = lower value 0.969 | locus YJL095W, strain BCK1 (second series), stronger effect = lower value 0.983 | locus YJL095W, strain BCK1, stronger effect = lower value 0.992 | locus YJL115W, strain asf1, stronger effect = lower value 0.962 | locus YJL129C, strain trk1, stronger effect = lower value 0.952 | locus YJL154C, strain vps35, stronger effect = lower value 0.984 | locus YJL164C, strain tpk1, stronger effect = lower value 0.974 | locus YJL166W, strain qcr8, stronger effect = lower value 0.987 | locus YJL187C, strain SWE1, stronger effect = lower value 0.984 | locus YJR066W, strain TOR1, stronger effect = lower value 0.969 | locus YKL160W, strain elf1, stronger effect = lower value 0.978 | locus YKR026C, strain gcn3, stronger effect = lower value 0.979 | locus YKR091W, strain srl3, stronger effect = lower value 0.987 | locus YLL001W, strain dnm1, stronger effect = lower value 0.994 | locus YLL026W, stronger effect = lower value 0.986 | locus YLL041C, strain sdh2, stronger effect = lower value 0.979 | locus YLR027C, strain aat2, stronger effect = lower value 0.989 | locus YLR113W, strain HOG1, stronger effect = lower value 0.999 | locus YLR221C, strain rsa3, stronger effect = lower value 0.979 | locus YLR258W, strain gsy2, stronger effect = lower value 0.978 | locus YLR262C, strain YPT6 (second series), stronger effect = lower value 0.977 | locus YLR320W, strain mms22, stronger effect = lower value 0.992 | locus YLR342W, strain FKS1, stronger effect = lower value 0.986 | locus YLR357W, strain rsc2, stronger effect = lower value 0.992 | locus YLR370C, strain arc18, stronger effect = lower value 0.984 | locus YLR384C, strain iki3, stronger effect = lower value 0.994 | locus YML120C, strain ndi1, stronger effect = lower value 0.97 | locus YMR058W, strain fet3, stronger effect = lower value 0.967 | locus YMR125W, strain sto1, stronger effect = lower value 0.995 | locus YMR129W, stronger effect = lower value 0.972 | locus YMR205C, strain PFK2, stronger effect = lower value 0.965 | locus YMR231W, strain pep5, stronger effect = lower value 0.983 | locus YNL071W, strain lat1, stronger effect = lower value 0.979 | locus YNL183C, strain NPR1, stronger effect = lower value 0.973 | locus YNL209W, strain ssb2, stronger effect = lower value 0.983 | locus YNL248C, strain rpa49, stronger effect = lower value 0.941 | locus YNL322C, strain KRE1 (second series), stronger effect = lower value 0.983 | locus YNR049C, strain mso1, stronger effect = lower value 0.976 | locus YOR001W, strain rrp6, stronger effect = lower value 0.959 | locus YOR070C, strain gyp1, stronger effect = lower value 0.99 | locus YOR080W, strain dia2, stronger effect = lower value 0.971 | locus YOR083W, strain WHI5, stronger effect = lower value 0.973 | locus YOR106W, strain vam3, stronger effect = lower value 0.982 | locus YOR231W, strain MKK1, stronger effect = lower value 1.04 | locus YOR265W, strain rbl2, stronger effect = lower value 0.991 | locus YOR270C, strain vph1, stronger effect = lower value 0.954 | locus YOR290C, strain snf2, stronger effect = lower value 0.988 | locus YPL051W, strain arl3, stronger effect = lower value 0.996 | locus YPL078C, strain atp4, stronger effect = lower value 0.94 | locus YPL106C, strain sse1, stronger effect = lower value 0.968 | locus YPL240C, strain hsp82, stronger effect = lower value 0.967 | locus YPL256C, strain CLN2, stronger effect = lower value 1.03
